From PubChem BioAssay (Tox21) come the findings set out here.

Assay [1] is described as follows: qHTS assay to identify small molecule antagonists of the constitutive androstane receptor (CAR) signaling pathway - cell viability counter screen (AID 1224837). Note: nearly all actives have a fitted effect of over 45% in size. The essentials:
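HepG2 cells stably carrying hCAR and CYP2B6-2.2kb reporter, stimulated with 50 nM CITCO and compounds at 15 concentrations for 23 h at 37 C. Viability measured by CellTiter-Fluor fluorescence.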

Assay [2] deals with Nuclear receptor subfamily 1 group I member 3 (Homo sapiens) (UniProt Q14994). Put plainly: qHTS assay to identify small molecule antagonists of the constitutive androstane receptor (CAR) signaling pathway (AID 1224838). Note: nearly all actives have a fitted effect of over 40% in size. The essentials: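 HepG2 cells stably carrying hCAR and a CYP2B6-2.2kb luciferase reporter, seeded 4 hrs before compound (15 concentrations). Stimulated with 50 nM CITCO for 24 hr at 37 C. ONE-Glo luminescence read after 30 min at room temperature.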
Chain of Nuclear receptor subfamily 1 group I member 3 (Homo sapiens) (Q14994 whole entry, looked up): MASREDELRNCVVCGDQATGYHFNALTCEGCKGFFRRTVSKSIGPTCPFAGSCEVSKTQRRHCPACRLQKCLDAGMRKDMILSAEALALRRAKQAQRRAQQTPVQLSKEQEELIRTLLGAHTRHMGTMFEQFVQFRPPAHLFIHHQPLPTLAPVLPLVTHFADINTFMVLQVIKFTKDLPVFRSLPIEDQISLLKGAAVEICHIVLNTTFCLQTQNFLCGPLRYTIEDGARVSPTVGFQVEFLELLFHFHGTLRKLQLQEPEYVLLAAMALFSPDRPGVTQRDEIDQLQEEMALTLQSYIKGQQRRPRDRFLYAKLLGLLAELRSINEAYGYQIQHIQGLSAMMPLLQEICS

The target is the same in assay [3]. Put plainly: qHTS assay to identify small molecule agonists of the constitutive androstane receptor (CAR) signaling pathway (AID 1224839). Note: nearly all actives have a fitted effect of over 15% in size. Note: potency is the fitted concentration of half-maximal effect. The essentials:
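HepG2 cells stably co-transfected with hCAR and a CYP2B6-2.2kb luciferase reporter; compounds at 15 concentrations with 0.75 uM PK11195 present. After 24 hr at 37 C, luciferase read by ONE-Glo luminescence.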

The nature of assay [4]: qHTS assay to identify small molecule antagonists of the estrogen related receptor signaling pathway with the pleiotropic PPARgamma coactivator (PGC) from Tox21 10K library - cell viability counter screen (AID 1224840; active = well fitted cell-killing curve with a large enough effect in the repeat runs, not every such curve was filed as active; note: nearly all actives have a fitted effect of over 40% in size). A digest of the protocol: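 PGC/ERR cells (2,000/well) plated 6 h, then compound-treated for 17.5 h at 37 C. Viability measured by CellTiter-Fluor fluorescence after 30 min at 37 C, multiplexed with the pathway assay.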

A short description of assay [5]: qHTS assay to identify small molecule agonists of the hypoxia (HIF-1) signaling pathway - cell viability counter screen (AID 1224844; calls by dose curve; note: nearly all actives have a fitted effect of over 50% in size). The essentials: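 HRE-bla ME-180 cells, 2,000/well in 0.5% dialyzed FBS medium, treated 17 h at 37C with compounds. Viability read in the same wells as the bla reporter, by CellTiter-Glo luminescence after 30 min at room temperature.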

The nature of assay [6]: qHTS assay to identify small molecule agonists of H2AX (AID 1224845; active = well fitted activation curve with a large enough effect in the signal ratio in the repeat runs, not every such curve was filed as active; the % refers to the signal ratio). A digest of the protocol: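 Wild-type CHO-K1 cells, plated overnight, exposed 3hr at 37C to 15 concentrations (0.76% DMSO final). Lysed, then HTRF anti-pH2AX (S139) cryptate and anti-H2AX-d2 antibodies, 24 hr room temperature; 665/620 nm emission read.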
Assay [7] can be described thus: qHTS assay to identify small molecule agonists of the hypoxia (HIF-1) signaling pathway (AID 1224846; active = well fitted activation curve with a large enough effect in the signal ratio in the repeat runs, not every such curve was filed as active; the % refers to the signal ratio). A digest of the protocol:
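HRE-bla ME-180 beta-lactamase reporter cells in medium with 0.5% dialyzed FBS, pre-incubated 5 h then exposed to compounds 17 h at 37C, 5% CO2; reporter induction read with CCF4-AM FRET substrate.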

A short description of assay [8]: qHTS assay to identify small molecule agonists of H2AX - cell viability counter screen (AID 1224847; calls by dose curve; note: top concentration of the series differs between compounds; nearly all actives have a fitted effect of over 30% in size). The essentials:
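CHO-K1 cells plated overnight at 37C, then exposed 3 h at 37C to compounds at 15 concentrations (0.76% DMSO final). Viability by CellTiter-Glo luminescence after 30 min at room temperature.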

A short description of assay [9]: qHTS RealTime-Glo MT Cell Viability Assay in HepG2 cells - 24 hour (AID 1224867). Note: nearly all actives have a fitted effect of over 50% in size. The essentials:
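Tox21 10K library screened in qHTS format on HepG2 cells carrying RealTime-Glo reagents. Compounds were added after a 5 h preincubation, and the luminescent signal from continuous culture was measured repeatedly during 40 h treatment.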

The nature of assay [10]: qHTS RealTime-Glo MT Cell Viability Assay in HEK293 cells - 32 hour (AID 1224868). Note: top concentration of the series differs between compounds; nearly all actives have a fitted effect of over 50% in size. The essentials: (§1)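 Luminescence generated by NanoLuc from substrate produced by living HEK293 cells served as the viability signal. Each value reflects the reading at its stated time point during continuous 40 h compound exposure at 37 C.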
Assay [11] can be described thus: A CellTox Green Cytotoxicity Assay to monitor cytotoxicity in HEK293 cells - 0 hour (AID 1224869). Note: nearly all actives have a fitted effect of over 50% in size. Note: potency is the fitted concentration of half-maximal effect. The essentials: (§2)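 HEK293 cells, 600/well, were preincubated 5 hours and then exposed to compounds at 37 C for up to 40 hours. A cell-impermeant cyanine dye staining dead-cell DNA was read by fluorescence at 0, 8, 16, 24, 32 and 40 h time points.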
Assay [12] is described as follows: qHTS RealTime-Glo MT Cell Viability Assay in HepG2 cells - 40 hour (AID 1224870). Note: nearly all actives have a fitted effect of over 50% in size. A digest of the protocol: (§3)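 HepG2 cells (600/well) mixed with RealTime-Glo MT reagent, settled 5 h at 37 C/5% CO2 before compound addition. Nonlytic NanoLuc luminescence from viable-cell prosubstrate reduction read repeatedly during 40 h treatment at 37 C.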
Assay [13] in a line: qHTS RealTime-Glo MT Cell Viability Assay in HEK293 cells - 16 hour (AID 1224872). The essentials: as §1
Assay [14] is described as follows: qHTS RealTime-Glo MT Cell Viability Assay in HepG2 cells - 8 hour (AID 1224873). Note: nearly all actives have a fitted effect of over 55% in size. The essentials:
as §3

Assay [15] has as its target Thyrotropin receptor (Homo sapiens) (UniProt P16473). Description: qHTS assay to identify small molecule agonists of the thyroid stimulating hormone receptor (TSHR) signaling pathway (AID 1224843; calls by dose curve; note: nearly all actives have a fitted effect of over 45% in size). The essentials:
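Steps: seed 800 TSHR-HEK293 cells per well; add test compound and hold 30 min at ambient temperature; dispense cAMP-d2 then anti-cAMP cryptate; incubate 1 h at ambient; measure fluorescence intensity.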

Assay [16] in a line: A CellTox Green Cytotoxicity Assay to monitor cytotoxicity in HEK293 cells - 40 hour (AID 1224871). Note: nearly all actives have a fitted effect of over 45% in size. The essentials: as §2
Assay [17] can be described thus: qHTS assay to identify small molecule antagonists of the estrogen related receptor signaling pathway with the pleiotropic PPARgamma coactivator (PGC) from Tox21 10K library (AID 1224841; call rule not given here). The essentials: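 PGC/ERR cell line, 2,000 cells/well, pre-incubated 6 hours at 37 C, then exposed to compounds for 18 hours at 37 C; luciferase read with One-Glo luminescence after 30 min at room temperature.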

Assay [18] can be described thus: qHTS assay to identify small molecule antagonists of the estrogen related receptor (ERR) signaling pathway from Tox21 library (AID 1224848). Note: nearly all actives have a fitted effect of over 50% in size. Note: potency is the fitted concentration of half-maximal effect. A digest of the protocol:
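Luminescent reporter read-out (ONE-Glo) from NTP's ERR cell line after 18 h treatment at 37 C with DMSO-dissolved Tox21 compounds; cells pre-plated 6 h beforehand at 2,000 per well.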

The nature of assay [19]: qHTS assay to identify small molecule agonists of the estrogen related receptor (ERR) signaling pathway from Tox21 library (AID 1224849; calls by dose curve; note: nearly all actives have a fitted effect of over 15% in size). Particulars: ERR reporter cell line, ONE-Glo luciferase, 18 h; at 92.4 µM (top of the series) unless noted. A digest of the protocol:
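ERR reporter cells (NTP line) pre-incubated 6 hours at 37 C, then exposed to compounds for 18 hours at 37 C. ONE-Glo luciferase luminescence was read after 30 minutes at room temperature.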

Values without a mark were called inactive. Records with an inconclusive call do not appear. The source made the active and inactive calls. Unless noted, calls come from the whole dose curve; as a rule, active = well fitted curve in the direction sought with a large enough effect in the repeat runs; inconclusive = weak or mixed curves; inactive = no such curve, though single readings can be large; an effect the other way counts as inactive or inconclusive.
% is set by controls: 0 for no effect and ±100 for the full control effect.

Chain of Thyrotropin receptor (Homo sapiens) (P16473 whole entry, looked up): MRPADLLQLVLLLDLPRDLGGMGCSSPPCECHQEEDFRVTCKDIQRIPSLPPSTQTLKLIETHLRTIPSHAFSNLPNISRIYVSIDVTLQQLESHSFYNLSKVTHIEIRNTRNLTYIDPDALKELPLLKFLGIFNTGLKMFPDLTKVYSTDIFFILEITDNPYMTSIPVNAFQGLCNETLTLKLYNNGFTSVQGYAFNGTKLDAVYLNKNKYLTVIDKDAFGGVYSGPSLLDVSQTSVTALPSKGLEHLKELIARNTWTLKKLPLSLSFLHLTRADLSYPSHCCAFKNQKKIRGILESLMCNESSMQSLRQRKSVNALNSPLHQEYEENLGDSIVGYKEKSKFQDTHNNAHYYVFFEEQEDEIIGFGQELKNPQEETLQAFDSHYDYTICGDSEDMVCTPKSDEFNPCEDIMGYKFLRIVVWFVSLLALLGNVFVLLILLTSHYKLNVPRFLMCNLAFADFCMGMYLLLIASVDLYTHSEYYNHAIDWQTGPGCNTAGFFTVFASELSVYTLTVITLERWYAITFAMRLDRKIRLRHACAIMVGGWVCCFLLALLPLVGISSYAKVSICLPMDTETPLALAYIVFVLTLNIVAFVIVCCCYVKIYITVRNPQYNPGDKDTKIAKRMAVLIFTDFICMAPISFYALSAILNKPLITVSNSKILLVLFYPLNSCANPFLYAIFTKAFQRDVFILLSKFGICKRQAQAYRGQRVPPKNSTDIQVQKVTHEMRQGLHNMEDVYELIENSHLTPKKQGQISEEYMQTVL

As to `C/C(=N\[Si](C)(C)C)O[Si](C)(C)C`, the Potency entry in [1], in assay [2], in assay [3], in [4], in assay [5] and in assay [6] was “inactive” throughout. Besides, the Potency entry in assay [7], in assay [8], in assay [9], in assay [10], in [11] and in assay [12] was “inactive” each time. In addition, the Potency entry in assay [13] and in assay [14] was “inactive” throughout.
`C=COCCCC`: the Potency entry in assay [1], in assay [2], in assay [3], in [4], in assay [15] and in [5] was “inactive” throughout. The Potency entry in assay [6], in assay [7], in assay [9], in assay [11], in [12] and in assay [16] was “inactive” each time.
Consider `COc1cc(C(C)C)ccc1C`, for which the activity change, negative = cytotoxicity in [1] is 1.68% [at 19 µM]; in assay [5] it was 21.3% [at 15.8 µM]; in assay [8], 1.56% [at 31.6 µM]; in [9], 0.531% [at 15.8 µM]; in assay [13] it was -1.07% [at 15.8 µM]. Besides, the activity, negative = inhibition in [2] was -11.9% [at 19 µM]. In addition, the figures for the activation in assay [3], in [15] and in [7] were -0.0502% [at 19 µM], 6.84% [at 19 µM] and -0.0499% [at 15.8 µM], respectively. The viability change, negative = cytotoxic was -28.8% [at 19 µM] in [4] and -7.86% [at 15.8 µM] in [14]. In addition, the activation (H2AX phosphorylation) in assay [6] was 0.221% [at 31.6 µM]. For the same compound, the results for the activity change, negative = cytotoxic in [10] and in assay [12] were 4.56% [at 15.8 µM] and 19.4% [at 15.8 µM], respectively. Besides, the cytotoxicity in assay [11] was -0.495% [at 15.8 µM].
Take `O=C1OC2(c3ccccc31)c1ccc(O)c(Br)c1Oc1c2ccc(O)c1Br`: the Potency result in [1], in assay [2], in assay [3], in assay [17], in assay [5] and in [8] was “inactive” throughout. Moreover, the Potency result in assay [18], in assay [9], in assay [10] and in assay [12] was “inactive” in each case. Besides, in assay [19], the activity change, positive = activation is -9.26%. Further, in [11], the Potency was 6.16 µM (active).
As for `O=C1OCc2ccccc21`, the Potency entry in [1], in assay [2], in [3], in assay [4], in assay [15] and in assay [5] was “inactive” throughout. Further, the Potency entry in assay [6], in assay [7], in assay [8], in [9], in [10] and in assay [11] was “inactive” each time. Moreover, the Potency result in assay [12] and in assay [13] was “inactive” throughout.
`CCn1c2ccccc2c2ccccc21`: the Potency entry in [1], in assay [2], in assay [4], in [15], in [5] and in assay [6] was “inactive” each time. Further, the Potency entry in assay [7], in assay [8], in [9], in [10], in assay [11] and in assay [12] was “inactive” each time. The Potency in assay [3] is 27.3 µM (active).
As to `Cc1cccc2c1ccc1ccccc12`, the Potency entry in assay [1], in assay [2], in [4], in assay [5], in [6] and in assay [7] was “inactive” throughout. For the same compound, the Potency result in assay [8], in [9], in assay [10], in [11], in assay [12] and in [13] was “inactive” throughout. Also, in assay [14], the Potency result was “inactive”. Further, the Potency in [3] is 61.1 µM (active); in assay [18] it was 24.3 µM (active). Moreover, in [19], the activity change, positive = activation is -38.7%.
`CCNc1nc(NC(C)(C)C)nc(OC)n1`: the Potency result in assay [1], in assay [2], in assay [4], in assay [15], in [5] and in [6] was “inactive” in each case. The Potency result in assay [7], in assay [9], in assay [11], in [12], in assay [13] and in assay [14] was “inactive” each time. In assay [3], the Potency was 30.6 µM (active).
For the compound `Cc1ccc2sc3cccc(C)c3c2c1`, the Potency result in assay [1], in [2], in assay [4], in [15], in [5] and in [6] was “inactive” in each case. Further, the Potency result in assay [7], in [8], in [9], in assay [10], in [11] and in assay [12] was “inactive” in each case. Further, the Potency result in assay [16], in assay [13] and in [14] was “inactive” in each case. The Potency in assay [3] is 27.3 µM (active).
